PubChem BioAssay (Tox21)
Records with an inconclusive call do not appear. A call without a number means that no potency is given here. Unmarked numbers belong to inactive results. Active and inactive are the calls of the source. Unless noted, calls follow the shape of the dose curve; as a rule, active = well fitted curve in the direction sought with a large enough effect in the repeat runs; inconclusive = weak or mixed curves; inactive = no such curve, though single readings can be large; an effect the other way counts as inactive or inconclusive.

What was measured:
[1] = qHTS assay to identify small molecule agonists of the vitamin D receptor (VDR) signaling pathway - cell viability counter screen (AID 743224); also: series mostly up to about 63 µM; nearly all actives have a fitted effect of over 50% in size
Method in brief: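 Cells: VDR-bla, 2,000/well, settled 4 h. Treatment: compounds in DMSO, 16 h, 37C/5% CO2. Readout: CellTiter-Glo luminescence after 30 min RT.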

[2] = qHTS assay to identify small molecule antagonists of the vitamin D receptor (VDR) signaling pathway - cell viability counter screen (AID 743225); also: nearly all actives have a fitted effect of over 50% in size
Method in brief: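 VDR-UAS-bla HEK 293T cells were plated and incubated 4 h at 37C, then dosed with compound plus 3 nM (final) 1-alpha,25-dihydroxyvitamin D3 for 16 h. After the 2 h beta-lactamase read, viability in the same wells was read as CellTiter-Glo luminescence after 30 min at room temperature.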

[3] = qHTS assay to identify small molecule agonists of the NFkB signaling pathway (AID 1159509; active = well fitted curve in the direction sought with a large enough effect in the signal ratio in the repeat runs, not every such curve was filed as active; the % refers to the signal ratio; also: series mostly up to about 61 µM)
Method in brief: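 Pathway activation was measured in ME-180 cells stably expressing beta-lactamase under NF-kB response element control. Substrate cleavage was read as the 460/530 nm emission shift after 5 hr compound incubation.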

[4] = qHTS assay to identify small molecule agonists of the NFkB signaling pathway - cell viability counter screen (AID 1159515; calls by dose curve; also: series mostly up to about 61 µM; nearly all actives have a fitted effect of over 55% in size)
Method in brief: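 Cells are seeded (2,000 NFkB-bla ME-180 per well), rested overnight, and dosed with DMSO-dissolved compounds for 5 hr at 37 C. Viability is then read by CellTiter-Glo luminescence after 30 min at room temperature.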

[5] = qHTS assay to identify small molecule agonists of the endoplasmic reticulum stress response signaling pathway (AID 1159516; active = well fitted activation curve with a large enough effect in the signal ratio in the repeat runs, not every such curve was filed as active; the % refers to the signal ratio)
Method in brief: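 Cells are seeded at 1,500 per well and incubated overnight. Compounds in DMSO are added for 5 hr at 37 C, then beta-lactamase FRET substrate for 2 hr at room temperature, and fluorescence at 460 and 530 nm is measured.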

[6] = qHTS assay to identify small molecule agonists of the endoplasmic reticulum stress response signaling pathway - cell viability counter screen (AID 1159517; calls by dose curve;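 also: HeLa cells carrying an ER stress response element beta-lactamase reporter; series mostly up to about 61 µM; nearly all actives have a fitted effect of over 50% in size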)
Method in brief: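 In parallel with the ESRE reporter read, cytotoxicity was scored by CellTiter-Glo luminescence (30 min, room temperature) on HeLa ESRE-bla cells dosed for 5 hr.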

[7] = qHTS assay to identify small molecule antagonists of the retinoid-related orphan receptor gamma (ROR-gamma) signaling pathway - cell viability counter screen (AID 1159520); also: nearly all actives have a fitted effect of over 50% in size
Method in brief: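 Tet-on ROR gamma CHO cells were given compounds for 2 hr, then doxycycline hyclate at 1 uM final, and incubated 16 hr at 37 C. Viability was measured as ATP content by CellTiter-Glo luminescence.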

[8] = biological target: Nuclear receptor ROR-gamma (Homo sapiens) (UniProt P51449); assay: qHTS assay to identify small molecule antagonists of the retinoid-related orphan receptor gamma (ROR-gamma) signaling pathway (AID 1159521)
Method in brief: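 Tet-on ROR-gamma CHO cells with ROR response element-luciferase reporter; compounds added 2 hr before 1 uM doxycycline induction, then 16 hr at 37 C. Antagonism scored as decreased ONE-Glo luminescence.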

[9] = qHTS assay to identify small molecule agonists of the AP-1 signaling pathway - cell viability counter screen (AID 1159525; calls by dose curve; also: nearly all actives have a fitted effect of over 55% in size)
Method in brief: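 Same-well cytotoxicity counter screen of the Tox21 10K library in ME-180 cells. The readout is ATP-dependent luminescence after 5 h compound treatment. Data are normalised to DMSO and tetra n-octyl ammonium bromide controls.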

[10] = qHTS assay to identify small molecule agonists of the AP-1 signaling pathway (AID 1159526; calls by dose curve)
[11] = biological target: Retinoic acid receptor RXR-alpha (Homo sapiens) (UniProt P19793); assay: qHTS assay to identify small molecule agonists of the RXR signaling pathway (AID 1159527; calls by dose curve; also: nearly all actives have a fitted effect of over 35% in size)
Chain of Retinoic acid receptor RXR-alpha (Homo sapiens) (P19793 whole entry, looked up): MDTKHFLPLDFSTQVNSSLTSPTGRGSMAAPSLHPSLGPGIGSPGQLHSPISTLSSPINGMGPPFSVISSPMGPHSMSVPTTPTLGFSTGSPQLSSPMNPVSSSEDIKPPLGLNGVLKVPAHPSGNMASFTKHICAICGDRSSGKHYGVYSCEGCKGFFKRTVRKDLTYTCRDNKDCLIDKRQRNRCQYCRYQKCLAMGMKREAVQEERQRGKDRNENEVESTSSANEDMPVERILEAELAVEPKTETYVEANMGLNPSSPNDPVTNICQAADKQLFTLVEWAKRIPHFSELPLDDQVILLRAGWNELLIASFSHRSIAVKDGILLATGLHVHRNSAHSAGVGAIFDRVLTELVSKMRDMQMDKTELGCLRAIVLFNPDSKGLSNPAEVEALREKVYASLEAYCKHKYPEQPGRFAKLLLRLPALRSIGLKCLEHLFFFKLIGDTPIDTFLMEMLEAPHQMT
Method in brief: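 GeneBLAzer RXR-alpha-UAS-bla HEK 293T cells in 2% charcoal-stripped FBS medium were exposed to compounds for 16 hr at 37 C in agonist mode. Beta-lactamase reporter read as 460/530 nm FRET ratio after 2 hr substrate loading.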

[12] = qHTS assay to identify small molecule agonists of the RXR signaling pathway - cell viability counter screen (AID 1159529)
Method in brief: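 RXR-alpha-UAS-bla HEK 293T cells in medium with 2% charcoal-stripped FBS were pre-incubated 5 hr, then compound-treated 16 hr at 37 C. Viability was read by CellTiter-Glo luminescence in the same wells as the beta-lactamase assay, with tetraoctyl ammonium bromide as positive control.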

[13] = qHTS assay to identify small molecule antagonists of the retinoid acid receptor (RAR) signaling pathway - cell viability counter screen (AID 1159551); also: nearly all actives have a fitted effect of over 35% in size
Method in brief: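 Cells (C3RL4) are plated, incubated overnight, dosed with compound in DMSO, then given retinol at 1 uM final. After 6 h at 37 C, CellTiter-Glo is added and luminescence read following 30 min at room temperature.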

[14] = qHTS assay to identify small molecule antagonists of the retinoic acid receptor (RAR) signaling pathway (AID 1159552; also: nearly all actives have a fitted effect of over 50% in size)
Method in brief: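 Retinol signaling pathway inhibitors screened in C3RL4 RARE-luciferase reporter cells seeded overnight at 37 C, then compounds added with 1 uM (final) retinol as pathway substrate. After 6 hr at 37 C, luciferase luminescence read after 30 min at room temperature.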

[15] = qHTS assay to identify small molecule agonists of the retinoic acid receptor (RAR) signaling pathway (AID 1159553); also: potency is read from the fitted curve at half-maximal effect
Method in brief: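 Seed C3RL4 reporter cells at 1,000 per well and incubate overnight at 37 C. Add compounds in DMSO, incubate 6 hr. Add luciferase reagent, wait 30 min at room temperature, read luminescence.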

[16] = qHTS assay to identify small molecule antagonists of the estrogen related receptor (ERR) signaling pathway from Tox21 library - cell viability counter screen (AID 1224834); also: nearly all actives have a fitted effect of over 30% in size
Method in brief: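 ERR cells, 2,000/well; 6 h settle at 37 C/5% CO2; pin-tool compound transfer in DMSO; 17.5 h at 37 C; CellTiter-Fluor, 30 min; fluorescence intensity.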

[17] = biological target: Luciferin 4-monooxygenase (Photinus pyralis) (UniProt P08659); assay: qHTS assay to identify small molecule inhibitors of firefly luciferase (AID 1224835); also: nearly all actives have a fitted effect of over 25% in size; also: potency is read from the fitted curve at half-maximal effect
Chain of Luciferin 4-monooxygenase (Photinus pyralis) (P08659 whole entry, looked up): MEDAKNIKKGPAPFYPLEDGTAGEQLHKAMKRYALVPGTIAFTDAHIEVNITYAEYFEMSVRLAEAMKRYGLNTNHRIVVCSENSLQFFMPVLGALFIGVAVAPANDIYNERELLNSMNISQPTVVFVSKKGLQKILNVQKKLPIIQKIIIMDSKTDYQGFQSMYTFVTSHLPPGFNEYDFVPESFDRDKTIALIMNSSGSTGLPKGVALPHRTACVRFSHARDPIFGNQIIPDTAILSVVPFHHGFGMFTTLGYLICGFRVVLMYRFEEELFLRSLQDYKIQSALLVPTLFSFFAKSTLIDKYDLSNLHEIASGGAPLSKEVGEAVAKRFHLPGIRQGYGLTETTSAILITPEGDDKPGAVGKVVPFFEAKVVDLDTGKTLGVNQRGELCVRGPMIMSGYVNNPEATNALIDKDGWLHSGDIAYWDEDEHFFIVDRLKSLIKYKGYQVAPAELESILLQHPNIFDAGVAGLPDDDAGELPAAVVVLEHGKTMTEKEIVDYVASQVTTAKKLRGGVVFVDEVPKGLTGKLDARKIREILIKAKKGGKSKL
Method in brief: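 Biochemical qHTS: compounds run as interplate titrations against purified firefly enzyme, with D-luciferin and ATP each at its KM concentration. Light output recorded by CCD imaging.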

[18] = qHTS assay to identify small molecule agonists of the constitutive androstane receptor (CAR) signaling pathway - cell viability counter screen (AID 1224836); also: series mostly up to about 92 µM; nearly all actives have a fitted effect of over 45% in size
Method in brief: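 HepG2 cells stably carrying hCAR and a CYP2B6-2.2kb reporter; 15-concentration compounds plus PK11195 (final 0.75 uM), 23 hr at 37 C/5% CO2. Viability read by CellTiter-Fluor fluorescence.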

[19] = qHTS assay to identify small molecule antagonists of the constitutive androstane receptor (CAR) signaling pathway - cell viability counter screen (AID 1224837); also: series mostly up to about 92 µM; nearly all actives have a fitted effect of over 45% in size
Method in brief: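 Viability was measured with CellTiter-Fluor in a HepG2 line carrying stably transfected hCAR and a CYP2B6-2.2kb construct. Cells were exposed for 23 hr at 37 C to 15 compound concentrations with 50 nM CITCO as agonist.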

[20] = biological target: Nuclear receptor subfamily 1 group I member 3 (Homo sapiens) (UniProt Q14994); assay: qHTS assay to identify small molecule antagonists of the constitutive androstane receptor (CAR) signaling pathway (AID 1224838);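 also: HepG2 cells stably expressing hCAR with CYP2B6 luciferase reporter stimulated by CITCO; nearly all actives have a fitted effect of over 40% in size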
Chain of Nuclear receptor subfamily 1 group I member 3 (Homo sapiens) (Q14994 whole entry, looked up): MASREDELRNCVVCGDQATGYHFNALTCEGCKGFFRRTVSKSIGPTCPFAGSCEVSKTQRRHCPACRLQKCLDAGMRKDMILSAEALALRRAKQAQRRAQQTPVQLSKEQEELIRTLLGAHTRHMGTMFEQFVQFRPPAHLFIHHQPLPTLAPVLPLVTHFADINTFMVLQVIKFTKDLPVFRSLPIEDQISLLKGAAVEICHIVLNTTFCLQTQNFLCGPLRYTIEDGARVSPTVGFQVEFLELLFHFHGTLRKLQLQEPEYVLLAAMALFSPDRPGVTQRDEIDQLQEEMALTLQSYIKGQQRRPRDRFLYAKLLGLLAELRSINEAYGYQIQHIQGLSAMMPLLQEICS
Method in brief: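 Antagonist mode used CITCO at a final 50 nM to activate CAR in human hepatoma HepG2 cells carrying stable hCAR and a 2.2 kb CYP2B6 promoter-luciferase construct. Compounds were tested at 15 concentrations over 24 h, with luminescence as the end point.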

Row | Compound | outcome [1] | outcome [2] | outcome [3] | outcome [4] | outcome [5] | outcome [6] | outcome [7] | outcome [8] | outcome [9] | outcome [10] | Potency [11] | outcome [12] | outcome [13] | outcome [14] | Potency [15] | outcome [16] | Potency [17] | outcome [18] | outcome [19] | Potency [20]
1 | CCCC(=O)Nc1ccc(OCC(O)CNC(C)C)c(C(C)=O)c1 (configuration not stated) | inactive | inactive | inactive | inactive | inactive | inactive | inactive | inactive | inactive | inactive | inactive | inactive | inactive | inactive | inactive | inactive | inactive | inactive | inactive | inactive
2 | CN1CCOC(c2ccccc2)c2ccccc2C1 (configuration not stated) | inactive | inactive | inactive | inactive | inactive | inactive | inactive | inactive | inactive | inactive | inactive | inactive | inactive | inactive | inactive | inactive | inactive | inactive | inactive | inactive
3 | CCCCCCCCCCCCCCC(=O)NC(CO)CCCCCCCCCCCCCC (configuration not stated) | inactive | inactive | inactive | inactive | inactive | inactive | inactive | inactive | inactive | inactive | inactive | inactive | inactive | inactive | inactive | inactive | inactive | inactive | – | inactive
4 | C/C(=C1\CCOC(=O)S1)N(C=O)Cc1cnc(C)nc1N | inactive | – | inactive | inactive | inactive | inactive | inactive | inactive | inactive | inactive | inactive | inactive | inactive | inactive | inactive | inactive | inactive | – | inactive | inactive
5 | CCC(C(=O)OCCN1CCOC(c2ccccc2)C1C)c1ccccc1 (configuration not stated) | inactive | – | inactive | inactive | inactive | inactive | inactive | inactive | inactive | inactive | inactive | inactive | inactive | inactive | inactive | inactive | inactive | – | inactive | inactive
6 | CC(=O)CCC1=C(C)CCCC1(C)C | – | inactive | inactive | inactive | inactive | inactive | inactive | inactive | inactive | inactive | inactive | inactive | inactive | inactive | inactive | inactive | inactive | inactive | – | inactive
7 | OCC1(CO)COCOC1 | inactive | inactive | inactive | inactive | inactive | inactive | inactive | inactive | inactive | inactive | inactive | inactive | inactive | inactive | inactive | inactive | inactive | – | inactive | inactive
8 | CCCCCC(C)O (configuration not stated) | inactive | inactive | inactive | inactive | inactive | inactive | inactive | inactive | inactive | inactive | inactive | inactive | inactive | inactive | inactive | inactive | inactive | inactive | – | inactive
9 | CC12CCC(C1)C(C)(C)C2O (configuration not stated) | – | inactive | inactive | inactive | inactive | inactive | inactive | inactive | inactive | inactive | inactive | inactive | inactive | inactive | inactive | inactive | inactive | inactive | – | inactive
10 | CC(=O)C(C)O (configuration not stated) | inactive | inactive | inactive | inactive | inactive | inactive | inactive | inactive | inactive | inactive | inactive | inactive | inactive | inactive | inactive | inactive | inactive | – | inactive | inactive
11 | CN(C)CCCO[C@@H]1[C@H]2OC(C)(C)O[C@H]2O[C@@H]1C(O)CO (some centres not stated) | – | – | inactive | inactive | inactive | inactive | inactive | inactive | inactive | inactive | inactive | inactive | inactive | inactive | inactive | inactive | inactive | – | inactive | inactive
12 | CC1c2ccccc2CN1NC(=O)c1ccc(Cl)c(S(N)(=O)=O)c1 (configuration not stated) | inactive | – | inactive | inactive | inactive | inactive | inactive | inactive | inactive | inactive | inactive | inactive | inactive | inactive | inactive | inactive | inactive | inactive | – | inactive
13 | c1ccc(B(c2ccccc2)c2ccccc2)cc1 | inactive | inactive | inactive | inactive | inactive | inactive | inactive | inactive | inactive | inactive | inactive | inactive | inactive | inactive | 54.4 µM (active) | inactive | 31.7 µM (active) | – | inactive | inactive
